Our source for the outcome, potentiation and inhibition values is PubChem BioAssay.

The term inhibition denotes how much of the control response was suppressed.

SMILES strings stand for the structures. For part of these data: Results with a measured potency or affinity are listed apart. Calls of active or inactive are those of the source.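 How the source made its calls, unless noted: active means earlier screen potentiator hit that boosts the TRPC4 ion channel at some dose, with a dose response; inactive means no potentiation, no dose response, or not a prior hit.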

Assay [1] relates to TRPC4 beta (transient receptor potential cation channel C4), mouse. The assay can be described thus: activators of mouse TRPC4 channel, confirmation, cell-based, Fluo4 calcium, HEK293 TRPC4beta/mu-opioid, duplicates, 10 µM (AID 2426;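 active means fluorescence ratio normalized to control raised more than 50% in primary screen plus both repeat runs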). Particulars: Fluo4 calcium fluorescence, at 10 µM; hits give high values.
Assay [2] relates to transient receptor potential cation channel C4 beta (TRPC4), mouse. The assay can be described thus: activators of mouse TRPC4 channel, confirmation, cell-based, second round, Fluo4, HEK293 TRPC4beta/mu-opioid, 1 µM (AID 2461;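 active means primary screen active and over 50% activation in each of two duplicate runs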). The conditions noted are these: Fluo4 calcium fluorescence, at 1 µM; hits give high values.
The subject of assay [3] is TRPC4 (transient receptor potential cation channel C4 beta), mouse. The assay can be described thus: positive allosteric modulators of mouse TRPC4, confirmation, cell-based, second round, Fluo-4, HEK293 TRPC4beta/mu-opioid, 1 µM (AID 2554;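 active means primary screen hit whose fluorescence ratio, in both repeats, exceeds the weak agonist control mean by 3 SD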). The conditions noted are these: DAMGO EC20, Fluo-4 calcium flux, at 1 µM; hits give high values.
The subject of assay [4] is TRPC4 beta (transient receptor potential cation channel C4), mouse. The assay can be described thus: positive allosteric modulators of mouse TRPC4, confirmation, cell-based, Fluo-4, HEK293 TRPC4beta/mu-opioid (AID 2555;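 active means primary screen hit whose calcium fluorescence ratio, in both repeats, exceeds the weak agonist control mean by 3 SD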). The conditions noted are these: DAMGO EC20, Fluo-4 calcium flux, at 10 µM; hits give high values. Background: Calcium flux is commonly read through the fluorescence of an indicator in the cells.

Assay [5] concerns the target Short transient receptor potential channel 4 (Mus musculus) (UniProt Q9QUQ5). The assay can be described thus: inhibitors of mouse TRPC4 channel, confirmation, cell-based, Fluo4, HEK293 TRPC4beta/mu-opioid (AID 2636;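 active means calcium signal cut by more than 3 SD below the full-agonist control yet still positive, in both repeats and the earlier primary screen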). The conditions noted are these: DAMGO, Fluo4 calcium flux, at 10 µM; hits give high values.
For assay [6] the target is unchanged. The assay can be described thus: inhibitors of mouse TRPC4 channel, confirmation, cell-based, second round, Fluo4, HEK293 TRPC4beta/mu-opioid, 1 µM (AID 2637;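 active means calcium signal ratio cut to more than 3 SD under the fully stimulated control mean yet still positive, in both repeats and the primary screen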;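 on inhibition: percent of integrated ratio relative to wells lacking test compound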). Particulars: Fluo4 calcium flux, DAMGO, at 1 µM; hits give high values.
The target is the same in assay [7]. The assay can be described thus: mouse TRPC4 channel activators, dose response, cell-based, HEK293 TRPC4/mu-opioid, Fluo-4 calcium (AID 434937;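 active means primary screen activator hit with a dose response curve and TRPC4 channel activation at any tested dose; inactive means no activation, no dose response, or not a primary hit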).
Assay [8] has the same target. Kind of assay: TRPC4 positive allosteric modulators, dose response, cell-based, HEK293 TRPC4/mu-opioid, Fluo-4 calcium, EC20 DAMGO (AID 434941).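 Further: calcium entry triggered by an EC20 dose of DAMGO at the co-expressed mu-opioid receptor.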
The target is the same in assay [9]. The assay can be described thus: mouse TRPC4 channel inhibitors, dose response, cell-based, HEK293 TRPC4/mu-opioid, Fluo-4 calcium (AID 434942;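 active means primary screen inhibitor hit that blocks the TRPC4 channel at some tested dose, yielding a dose curve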).
In assay [10] the target is Short transient receptor potential channel 6 (Mus musculus) (UniProt Q61143). The assay can be described thus: inhibition of mouse TRPC6 channel, confirmation, selectivity assay for TRPC4 inhibitor project, cell-based, HEK293, membrane potential dye, duplicate (AID 434948;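 active means active in primary screen and both duplicates, each dropping signal beyond three positive-control SD with fluorescence still positive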). Particulars: HEK293 TRPC6, membrane potential dye fluorescence, at 10 µM, stimulated with maximal-effect acetylcholine; hits give high values.

Assay [11] shares this target. The assay can be described thus: activation of mouse TRPC6 channel, confirmation, selectivity assay for TRPC4 activator project, cell-based, HEK293, membrane potential dye, duplicate (AID 434950;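 active means membrane potential signal rise above negative control mean plus 3 SD in both duplicates, also active in the earlier TRPC4 screen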). Particulars: HEK293 TRPC6, membrane potential fluorescence, at 10 µM; hits give high values.
The target is the same in assay [12]. Kind of assay: TRPC6 potentiation by TRPC4 potentiator hits, confirmation, selectivity assay for TRPC4 potentiator project, HEK293 cells, membrane potential dye, duplicate (AID 434952;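 active means compound raising the membrane signal above positive-control mean plus 3 SD in both repeats, and a primary screen hit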). Particulars: HEK293 TRPC6, membrane potential dye fluorescence, at 10 µM, maximal acetylcholine added after compound; hits give high values.
Assay [13] concerns the target Short transient receptor potential channel 4 (Mus musculus) (UniProt Q9QUQ5). The assay can be described thus: calcium flux activators in TRPC4/5HT1a cells, counter-screen for TRPC4 activator project, cell-based, second counter screen, HEK293 TRPC4/5HT1a, Fluo-4 (AID 434977;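 active means calcium signal rise above buffer-control mean plus 5 SD in both duplicates, and also a hit in the primary screen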). The conditions noted are these: Fluo-4 calcium flux, at 10 µM; hits give high values.
Assay [14] can be described thus: calcium flux inhibitors in TRPC4/5HT1a cells, confirmation, counter-screen for TRPC4 inhibitor project, cell-based, second counter screen, HEK293 TRPC4/5HT1a, Fluo-4 (AID 434978;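 active means primary screen active whose calcium signal fell more than 3 SD beyond the full-serotonin control mean in both duplicate plates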;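 further: serotonin given first at submaximal then at maximal dose after compound preincubation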). The conditions noted are these: Fluo-4 calcium flux, at 10 µM, serotonin added to trigger calcium flux; hits give high values.
For assay [15], the system named is TRPC4 (mouse), co-expressed with 5HT1a in HEK293. The assay can be described thus: calcium flux potentiators in TRPC4/5HT1a cells, confirmation, counter-screen for TRPC4 potentiator project, cell-based, second counter screen, HEK293 TRPC4/5HT1a, Fluo-4 (AID 434979;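 active means signal rise over 3 SD above mean of control wells given weak agonist, in both repeats and first screen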). Particulars: Fluo-4 calcium flux, at 10 µM, serotonin added at its EC20 dose; hits give high values.

Assay [16] in a line: calcium flux activation in mu-opioid HEK293 cells, confirmation, counter-screen for TRPC4 activator project, cell-based, HEK293 mu-opioid receptor line (AID 449723;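 active means hit in primary screen, with calcium signal over 5 SD above buffer well mean in both duplicates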;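 further: counter screen cells carry the mu-opioid receptor alone and lack TRPC4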). The conditions noted are these: Fluo-4 calcium fluorescence, at 10 µM; hits give high values.
Assay [17] in a line: calcium flux enhancement in mu-opioid HEK293 cells, confirmation, counter-screen for TRPC4 allosteric potentiator project, cell-based, HEK293 mu-opioid receptor line (AID 449724;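 active means calcium signal rise more than 3 SD above the low-dose agonist control mean, in both duplicate plates and the primary screen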;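 further: HEK293 cells carrying mu-opioid receptor only with no TRPC4 channel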). Particulars: Fluo-4 calcium flux, at 10 µM, compound added before EC20 DAMGO stimulus; hits give high values.

Chain of Short transient receptor potential channel 4 (Mus musculus) (Q9QUQ5 whole entry, looked up): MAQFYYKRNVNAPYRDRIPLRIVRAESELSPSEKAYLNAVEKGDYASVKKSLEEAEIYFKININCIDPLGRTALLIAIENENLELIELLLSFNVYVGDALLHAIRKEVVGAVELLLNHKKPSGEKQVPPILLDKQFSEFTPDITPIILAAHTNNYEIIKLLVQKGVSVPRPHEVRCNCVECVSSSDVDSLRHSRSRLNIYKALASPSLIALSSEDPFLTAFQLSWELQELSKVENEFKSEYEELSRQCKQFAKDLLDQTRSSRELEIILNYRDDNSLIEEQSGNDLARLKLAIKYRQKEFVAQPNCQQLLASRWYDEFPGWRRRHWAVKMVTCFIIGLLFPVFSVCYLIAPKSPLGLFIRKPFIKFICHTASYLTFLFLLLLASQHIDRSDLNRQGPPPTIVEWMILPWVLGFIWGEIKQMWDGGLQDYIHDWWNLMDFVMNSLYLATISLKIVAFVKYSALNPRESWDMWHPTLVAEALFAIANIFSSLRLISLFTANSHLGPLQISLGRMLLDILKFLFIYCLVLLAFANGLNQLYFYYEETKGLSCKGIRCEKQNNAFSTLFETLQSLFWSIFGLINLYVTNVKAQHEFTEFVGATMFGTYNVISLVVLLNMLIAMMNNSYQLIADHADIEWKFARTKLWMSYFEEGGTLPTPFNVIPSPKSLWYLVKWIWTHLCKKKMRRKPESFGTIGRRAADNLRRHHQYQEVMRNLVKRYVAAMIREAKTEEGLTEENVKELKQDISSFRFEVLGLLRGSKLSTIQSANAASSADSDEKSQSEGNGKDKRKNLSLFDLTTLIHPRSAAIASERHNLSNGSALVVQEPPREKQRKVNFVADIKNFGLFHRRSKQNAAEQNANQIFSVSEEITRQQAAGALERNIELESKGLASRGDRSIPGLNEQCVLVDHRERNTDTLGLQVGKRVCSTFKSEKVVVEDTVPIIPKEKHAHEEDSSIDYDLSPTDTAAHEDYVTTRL
Chain of Short transient receptor potential channel 6 (Mus musculus) (Q61143 whole entry, looked up): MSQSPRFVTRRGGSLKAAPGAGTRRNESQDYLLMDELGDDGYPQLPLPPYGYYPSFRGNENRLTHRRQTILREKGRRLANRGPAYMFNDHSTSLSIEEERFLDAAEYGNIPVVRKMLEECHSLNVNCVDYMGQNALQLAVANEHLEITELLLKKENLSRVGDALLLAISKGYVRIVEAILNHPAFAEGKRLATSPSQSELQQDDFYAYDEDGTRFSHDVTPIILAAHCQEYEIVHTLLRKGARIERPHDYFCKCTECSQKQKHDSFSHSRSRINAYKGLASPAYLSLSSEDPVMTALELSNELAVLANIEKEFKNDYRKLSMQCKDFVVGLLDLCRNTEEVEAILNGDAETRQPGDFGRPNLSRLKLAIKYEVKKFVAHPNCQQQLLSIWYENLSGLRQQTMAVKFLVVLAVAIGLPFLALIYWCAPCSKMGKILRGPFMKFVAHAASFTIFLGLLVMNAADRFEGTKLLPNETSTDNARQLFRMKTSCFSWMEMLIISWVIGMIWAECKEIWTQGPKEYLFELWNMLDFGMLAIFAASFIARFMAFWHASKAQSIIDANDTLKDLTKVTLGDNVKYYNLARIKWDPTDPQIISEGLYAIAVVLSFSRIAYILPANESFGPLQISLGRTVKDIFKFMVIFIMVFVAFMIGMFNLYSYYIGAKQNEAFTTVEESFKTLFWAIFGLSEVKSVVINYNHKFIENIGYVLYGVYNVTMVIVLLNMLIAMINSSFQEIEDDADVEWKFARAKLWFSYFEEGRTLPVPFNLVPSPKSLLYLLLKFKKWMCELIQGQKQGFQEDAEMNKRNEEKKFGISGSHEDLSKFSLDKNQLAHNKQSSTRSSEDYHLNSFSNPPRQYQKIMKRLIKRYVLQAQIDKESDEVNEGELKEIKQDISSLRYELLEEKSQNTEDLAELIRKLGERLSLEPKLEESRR

Turning to `CC(C)OC(=O)C1CC=CCC1C(=O)Nc1ccc(Cl)cc1` (stereo not given), the result in assay [1], in [2], in assay [3], in [4], in assay [5] and in assay [6] was inactive. Moreover, the result in [7], in assay [8], in assay [9], in assay [10], in assay [11] and in assay [12] was inactive. Further, the outcome in [13], in assay [14], in assay [15], in [16] and in assay [17] was inactive.

For the compound `Cn1c(=O)c2c(nc(CN3CCc4ccccc4C3)n2Cc2cccc(Cl)c2)n(C)c1=O`, the outcome in [1], in assay [2], in [5], in assay [6], in assay [7] and in assay [8] was inactive. Besides, the result in assay [9], in assay [10], in [11], in assay [12], in assay [13] and in [14] was inactive. For the same compound, the result in [16] and in assay [17] was inactive. The potentiation was 6% (active) in assay [3], 45% (active) in assay [4] and 78.3% (active) in [15].

Turning to `Cc1ccc(-c2nn(-c3ccccc3)cc2C(=O)Nc2ccc(C(=O)O)cc2)cc1`, the result in [1], in assay [2], in [3], in [4], in assay [5] and in [6] was inactive. The result in assay [7], in assay [8], in assay [9], in [10], in assay [11] and in assay [12] was inactive. Also, the outcome in [13], in [14], in [15], in assay [16] and in assay [17] was inactive.

As to `O=C(COC(=O)c1nc(Cl)ccc1Cl)c1ccccc1Cl`, the outcome in assay [1], in [2], in [3], in assay [4], in assay [5] and in assay [6] was inactive. For the same compound, the outcome in [7], in assay [8], in [9], in [10], in assay [11] and in [12] was inactive. The outcome in assay [13], in assay [14], in assay [15], in assay [16] and in [17] was inactive.

For the compound `CCN(C(=O)c1cc2c(s1)-c1ccccc1OC2)c1cc(OC)ccc1OC`, the outcome in assay [1], in assay [2], in [3], in assay [4], in assay [5] and in assay [6] was inactive. Besides, the outcome in assay [7], in assay [8], in assay [9], in assay [10], in [11] and in assay [12] was inactive. Also, the result in assay [13], in assay [14], in assay [15], in [16] and in assay [17] was inactive.

For `CCCCN(C)C(=O)Cn1ncc2c3ccccc3n(CCC)c2c1=O`, the result in assay [1], in assay [2], in assay [3], in [5], in [6] and in assay [7] was inactive. For the same compound, the result in assay [8], in assay [9], in assay [10], in assay [11], in assay [12] and in assay [13] was inactive. Further, the result in assay [14], in assay [16] and in assay [17] was inactive. For the same compound, the potentiation in assay [4] is 37% (active); in assay [15], 42.7% (active).

Regarding `COc1ccc(-n2cc(CNCc3cnc4ccccn34)c(-c3cccc(F)c3)n2)cc1`, the result in assay [1], in [2], in assay [3], in [4], in [5] and in [6] was inactive. In addition, the result in [7], in assay [8], in [9], in [10], in assay [11] and in assay [12] was inactive. The outcome in assay [13], in assay [14], in [15], in assay [16] and in [17] was inactive.

Consider `CC(=O)C1=C(O)C(=O)N(Cc2ccco2)C1c1ccc2c(c1)OCO2` (stereo not given), for which the result in assay [1], in assay [2], in assay [3], in assay [4], in assay [7] and in [8] was inactive. The result in assay [9], in assay [10], in assay [11], in assay [12], in [13] and in assay [14] was inactive. Moreover, the result in assay [15], in [16] and in assay [17] was inactive. Also, the values for the inhibition in [5] and in [6] were 94% (active) and 47% (active), respectively.

Take `CCNC(=S)N/N=C/c1cc(C)n(-c2ccc(Cl)cc2)c1C`: the result in [1], in assay [2], in assay [3], in assay [5], in assay [6] and in assay [7] was inactive. Also, the result in [8], in assay [9], in [10], in assay [11], in assay [12] and in assay [13] was inactive. The outcome in assay [14], in assay [16] and in assay [17] was inactive. Further, the potentiation is 19% (active) in [4] and 17.3% (active) in assay [15].

For the compound `CC(C)(C)n1nnnc1C(c1ccc(Cl)cc1)N(Cc1cccnc1)Cc1ccco1` (stereo not given), the outcome in [1], in assay [2], in assay [3], in [4], in [5] and in assay [6] was inactive. In addition, the outcome in [7], in assay [8], in assay [9], in assay [10], in assay [11] and in [12] was inactive. In addition, the outcome in assay [13], in [14], in [15], in [16] and in assay [17] was inactive.

For `c1ccc2c3c([nH]c2c1)CCNC3`, the result in [1], in assay [2], in assay [3], in assay [4], in assay [5] and in [6] was inactive. Besides, the outcome in [7], in assay [8], in assay [9], in assay [10], in [11] and in [12] was inactive. In addition, the result in assay [13], in assay [14], in assay [15], in assay [16] and in assay [17] was inactive.

With `CCOC(=O)c1c(C(F)(F)C(F)(F)C(F)(F)C(F)(F)F)n[nH]c1C`, the result in [1], in assay [2], in assay [3], in assay [4], in assay [5] and in assay [6] was inactive. Moreover, the outcome in assay [7], in [8], in [9], in assay [10], in assay [11] and in assay [12] was inactive. Besides, the result in assay [13], in assay [14], in [15], in assay [16] and in assay [17] was inactive.

Take `CC(C)n1c(SCC(=O)N2c3ccccc3Sc3ccccc32)nc2c1c(=O)n(C)c(=O)n2C`: the result in assay [1], in assay [2], in [3], in assay [4], in [5] and in [6] was inactive. Moreover, the result in assay [7], in assay [8], in [9], in [10], in assay [11] and in assay [12] was inactive. For the same compound, the outcome in assay [13], in assay [14], in [16] and in [17] was inactive. Moreover, the potentiation in assay [15] was 50.7% (active).

Regarding `C=CCn1c(SCC(=O)c2ccc(NS(=O)(=O)c3ccccc3)cc2)nnc1-c1cccs1`, the result in assay [1], in assay [2], in [3], in [4], in [5] and in [6] was inactive. Moreover, the outcome in [7], in [8], in assay [9], in assay [10], in assay [11] and in assay [12] was inactive. Further, the outcome in assay [13], in assay [14], in [16] and in [17] was inactive. Further, the potentiation in assay [15] is 14% (active).

Take `CCOC(=O)c1cnc(-n2nc(C)cc2C)nc1NC1CCCCC1`: the outcome in [1], in assay [2], in assay [3], in assay [4], in [5] and in assay [6] was inactive. Moreover, the outcome in assay [7], in assay [8], in assay [9], in assay [10], in assay [11] and in assay [12] was inactive. Besides, the outcome in [13], in assay [14], in [16] and in assay [17] was inactive. Further, the potentiation in assay [15] is 26.3% (active).
